# GPT2 inhibitor – blocks human glutamate pyruvate transaminase 2. Q8TD30. AID 1671188. Potency, µM (highest dose often 57.7 µM), hits mostly inhibitors. Recombinant GPT2, coupled pyruvate oxidase/HRP Amplex Red fluorescence. 100,000 tested, 0.25% active; note: nearly all actives have a fitted effect of over 60% in size
# Target sequence (Q8TD30 whole entry, looked up): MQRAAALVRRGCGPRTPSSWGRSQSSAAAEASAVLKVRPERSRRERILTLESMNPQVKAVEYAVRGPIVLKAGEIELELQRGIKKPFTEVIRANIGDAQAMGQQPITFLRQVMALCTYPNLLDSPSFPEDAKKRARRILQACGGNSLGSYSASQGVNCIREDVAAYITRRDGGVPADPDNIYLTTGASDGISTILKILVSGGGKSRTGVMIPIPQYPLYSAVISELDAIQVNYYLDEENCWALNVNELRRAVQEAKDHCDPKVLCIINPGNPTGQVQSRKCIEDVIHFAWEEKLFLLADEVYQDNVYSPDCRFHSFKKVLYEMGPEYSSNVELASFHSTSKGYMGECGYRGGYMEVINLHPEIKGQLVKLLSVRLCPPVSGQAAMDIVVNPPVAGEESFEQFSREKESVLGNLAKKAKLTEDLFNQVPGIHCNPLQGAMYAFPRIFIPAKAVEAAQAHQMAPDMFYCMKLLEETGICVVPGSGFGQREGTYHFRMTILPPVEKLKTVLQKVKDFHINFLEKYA
#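 Fluorescence read-out: pyruvate from GPT2 turnover coupled to pyruvate oxidase, HRP and Amplex Red (0.2mM ThPP, 0.2U/mL PO and HRP, 50uM Amplex final). Substrates 250uM a-KG, 2mM L-alanine; enzyme 10ng/uL; 30 min RT.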
# hNpr1 antagonist – blocks ANP-stimulated signaling of human Npr1 receptor; HEK293 hNpr1 GloSensor cGMP, ANP-stimulated luminescence; Potency, µM (titrated, usually from 46.3 µM), hits mostly inhibitors; P16066; 76,000 tested, 1.6% active; calls by dose curve; note: nearly all actives have a fitted effect of over 60% in size
#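 HEK293 cells stably expressing human Npr1 and cGMP GloSensor pGS-40F, loaded 2 h with 2% GloSensor reagent, given compound 30 min at room temperature. Luminescence read before and 20 min after 0.1 nM hNppA.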
# HEK293 tox – cytotoxic compounds in HEK 293 cells. Potency, µM (doses to about 115 µM), hits mostly inhibitors. AID 1345083. 94,000 tested, 6.6% active. HEK 293 viability, ATP luminescence (CellTiter-Glo), 48-72 h; note: nearly all actives have a fitted effect of over 60% in size
#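 250 HEK 293 cells/well; compound by pintool; incubated 48 or 72 hr at 37 degree Celsius; CellTiter-Glo added, 10 min RT, luminescence imaged.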
# Luciferase inh – blocks purified firefly luciferase enzyme activity | 76,000 tested, 2.5% active | Potency, µM (doses to about 115 µM), actives largely listed as inhibitors | purified P. pyralis luciferase, luminescence, biochemical; note: nearly all actives have a fitted effect of over 65% in size
#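 Inhibitors were tested against purified firefly luciferase in a biochemical, low-substrate format (both substrates at 10uM) and luminescence measured with a CCD imager.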
# NIH3T3 tox – kills NIH 3T3 cells. Potency, µM (titrated, usually from 96.7 µM), most hits filed as inhibitors. 94,000 tested, 4.3% active. NIH 3T3 viability, CellTiter-Glo ATP luminescence, 48-72 h; note: nearly all actives have a fitted effect of over 55% in size
#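 Cytotoxicity was measured by CellTiter-Glo ATP luminescence after 48 or 72 h compound exposure at 37 °C. Mouse NIH 3T3 fibroblasts were seeded at 400 cells/well and dosed by 23 nL pin transfer.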
# Hits are given with their value; - = inactive; ? = inconclusive; . = not tested or not shown. Compounds with a hit are over-represented: about 10% of the library has one in this group of screens. Unless noted, calls come from the whole dose curve; as a rule, active = well fitted curve in the direction sought with a large enough effect; inconclusive = small, poorly fitted or top-dose-only effect, or another doubt; inactive = no such curve, though single readings can be large; an effect the other way counts as inactive or inconclusive.
SMILES,GPT2 inhibitor,hNpr1 antagonist,HEK293 tox,Luciferase inh,NIH3T3 tox
O=S(=O)(c1cccs1)N1CCCCC1c1nc(CCOCC2CC2)no1 (centres undefined),-,-,?,-,-
O=C(C1CC1)N1CCC2(CC1)CCN(Cc1cccs1)c1ccccc1O2,-,-,35µM,-,?
CS(=O)(=O)c1ccc(-c2cnc([C@@H]3COCCN3C3CCCCC3)[nH]2)cc1,-,-,-,-,?
CNC(=O)CCn1ncc2cc(OCc3ccccc3-c3cccc(OC)c3)ccc21,-,-,79µM,45µM,?
Cn1cccc1CN1CCCC(C(=O)NCc2ccccc2)CCNC(=O)CC1 (centres undefined),-,-,79µM,-,?
COc1cc(=O)n2c(c1C(=O)Nc1ccc(Cl)cc1F)CCCC2,-,-,?,-,-
CC1Oc2ccc(NS(=O)(=O)c3cccc(Cl)c3)cc2CN(Cc2ccccc2Cl)C1=O (centres undefined),-,-,?,-,22.4µM
CNc1ccc(-c2noc([C@@H]3CCCN3Cc3cccc(OC)c3)n2)cn1,-,-,-,?,-
Cn1cnc(S(=O)(=O)N2C[C@@H](C(=O)O)[C@H](c3ccccn3)C2)c1,-,-,-,-,-
O=C(Cc1cccs1)N1CCCN(c2cc(-c3ccc(Br)cc3)[nH]n2)CC1,?,?,45µM,-,35µM
CCCN1CCC(N2CCC(C(=O)Nc3cccc(-c4cccc(F)c4)c3)CC2)CC1,-,-,22µM,-,25µM
C#CCNC(=O)[C@@H]1Cc2cn(CC3CC3)c3cccc(c23)[C@H](CC(C)C)N1,-,-,71µM,-,45µM
O=C1CN(Cc2cccc(-c3ccsc3)c2)CCN1c1cc(Cl)ncn1,-,-,79µM,-,?
O=C(NCc1ccccc1Cl)c1cn2cc(-c3ccccc3)sc2n1,-,.,-,.,-
Cc1ccc(F)cc1NC(=O)c1cc(-c2ccc[nH]2)n[nH]1,-,-,?,40µM,-
CCN1c2cc(C(=O)Nc3ccccc3)ccc2C(=O)N2CCCCC21 (centres undefined),-,-,?,?,?
COc1ccc(-c2nc(C)nc3c2CN([S+](=O)([O-])c2ccccc2)CC3)cc1,-,.,-,.,35µM
O=C1[C@@H]2C[C@@H](CN2CC2CC2)Oc2ccccc2N1Cc1cccnc1,-,-,?,-,-
COc1ccc(-c2ccc3onc(C)c3n2)cc1OC,-,-,?,-,40µM
Cc1ccc(C(=O)N2CCC3(CC2)CC(N(Cc2ccccc2)C2CC2)CCO3)cn1 (centres undefined),-,-,?,-,?
COc1ccc(C(=O)N2CCC3(CC2)OC(=O)N(Cc2ccccc2)C3(C)c2cccnc2)cc1 (centres undefined),-,-,-,-,?
COCCN1CCN(C[C@@H]2C=C(C)[C@H](Cc3nnc(-c4ccc(N(C)C)cc4)o3)C[C@H]2C(C)C)CC1,-,-,32µM,-,?
CN1CCCC1CCNc1nccc(-c2cnn(-c3ccc(F)cc3)c2)n1 (centres undefined),-,-,45µM,?,?
COc1cccc(-c2ccc(C(=O)N3CCC(NC(=O)Nc4ccccc4)CC3)cc2)c1,-,.,25µM,.,?
CCCCNC(=O)CCCN1C(=O)COc2ccc(C(C)(C)CC)cc21,-,-,44.7µM,-,?
SMILES,GPT2 inhibitor,hNpr1 antagonist,HEK293 tox,Luciferase inh,NIH3T3 tox
CC(C)NC(=O)c1cc(-c2cccc(C(F)(F)F)c2)c2cccn2n1,-,.,35µM,.,?
CC(=O)Nc1ccc(C2(C(=O)N(C)Cc3ccccc3)CCCCC2)cc1,-,-,50µM,-,?
Cc1ccccc1Nc1cnc2ccc(-n3ccnc3)nn12,?,-,?,-,?
CC(=O)Nc1cccc(-c2csc(CN3CCCC(C)(NC(C)=O)C3)c2)c1 (centres undefined),-,-,?,-,-
COc1ccc(N2CC3(COCC2=O)CN(c2ccc(C(F)(F)F)cn2)C3)cn1,-,-,-,-,40µM
COc1ccccc1-c1[nH]nc2ncc(C(=O)NCc3ccccc3)nc12,-,-,?,-,-
COc1ccc(-c2nc(C3CC3)nc3c2CN([S+](=O)([O-])c2cccs2)CC3)cc1,-,.,-,.,?
CN1CCC(Cn2ccc3c(N4CCOCC4)nc(-c4cccc(C(N)=O)c4)cc32)CC1,-,-,?,-,100µM
Fc1ccccc1-c1n[nH]c2c1CN(Cc1cccn1-c1nccs1)CC2,-,-,?,-,-
O=C1NCCN1CCN1CCC(c2cn(-c3ccc(F)cc3)c3ccc(Cl)cc23)CC1,-,.,.,.,.
COc1ccc(-c2cc3c(c(OC)c2)OCCNC3)nn1,-,-,-,-,-
CN(C)C(=O)NCCNC(=O)c1ccc(-c2cccc(C(F)(F)F)c2)cc1,.,.,28.2µM,.,?
CN(Cc1ccccc1)Cc1cn([C@H]2CO[C@H]3[C@@H]2OC[C@@H]3NS(=O)(=O)c2cccc3cccnc23)nn1,4.5µM,-,-,-,-
CCN1C(=O)C2(CCN(S(=O)(=O)c3ccc(CC(C)C)cc3)CC2)c2ccccc21,-,-,-,-,-
O=[S+]([O-])(c1ccccc1)N1CC2(COCCN(Cc3ccc(Cl)cc3)C2)C1,-,-,?,-,?
COc1ccccc1-c1ccc(CN2CCCCC2C(=O)N2CCN(Cc3ccccc3)CC2)cc1 (centres undefined),-,.,32µM,.,?
CC(C)CN1CCN(c2cc(Cl)ncn2)C(=O)C1,-,-,?,-,-
Clc1ccc(CN2CCC[C@H]2c2nc(-c3ccc(N4CCOCC4)nc3)no2)cc1,-,?,63µM,?,?
CCCNC(=O)CCC1CCN(c2cc(NCCC)ncn2)CC1,-,-,-,?,-
CCCNC(=O)N1CCC(Oc2ncccc2C(=O)N2CCOCC2)C1 (centres undefined),-,-,-,-,-
COc1cc(OC)cc(C(=O)N2CCC3(C2)NC(=O)N(Cc2ccc(Cl)cc2)C3=O)c1 (centres undefined),-,-,?,-,?
O=C(NC1CC1)c1ccc2nccn2c1,-,.,-,.,-
COc1ccc(CN2CCC(CO)(CN3CCCC3)CC2)cc1C,?,-,89µM,-,?
N#Cc1cccc(CN2CCC3(CC2)CC(Cc2nc(C4CC4)no2)CCO3)c1 (centres undefined),-,-,45µM,-,?
Cc1ccc(-c2cccc(CN3CCCC(NC(=O)Nc4ccccc4F)C3)c2)cc1Cl (centres undefined),-,.,18µM,.,28µM

# Bioassay records: PubChem, National Center for Advancing Translational Sciences (NCATS)
